Screening results as filed in PubChem.
In the library only some 11% were active in any assay of this set; here they are far more common.
PNC inhibitor = inhibitors of perinucleolar compartment assembly; 140,000 compounds, 3.1% hits; PC3M PTB-GFP, PNC prevalence imaging, 16 h; active compounds read low; AID 2417; activity change (PNC), negative = inhibition, % at 10 µM;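 active means readout at or below -70, meaning at least 70% loss of cells showing the perinucleolar compartment, a nuclear body marking cancer cells; inconclusive means readout between -30 and a set limit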;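 further: plate controls were DMSO wells for no effect and camptothecin positive control wells for full effect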
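PC3M cells stably expressing PTB-GFP, 750–1000 cells/well, treated 16 h at 37 °C with compound (23 nl of library stock), in duplicate. After paraformaldehyde fixation and Hoechst stain, imaged at 20x; PNC prevalence scored by image analysis.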
ALDH1A1 block = blocks purified human ALDH1A1 activity | P00352 | Purified ALDH1A1, NADH fluorescence, propionaldehyde substrate | Potency, µM (series often up to 75.3 µM), inactives show top-dose activity, negative = inhibition, most hits filed as inhibitors | 220,000 compounds, 7.3% hits;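 further: potency means the concentration at half of the fitted maximal effect; plate controls were no enzyme wells and a reference inhibitor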
HPGD block = inhibitors of human 15-hydroxyprostaglandin dehydrogenase (HPGD) | P15428 | purified HPGD, NADH fluorescence kinetic, PGE2 substrate | Potency, µM, for the others: at the top dose activity change, negative = inhibition, most hits filed as inhibitors | 150,000 compounds, 4.3% hits; further: potency means the concentration at half of the fitted maximal effect
Target sequence (P15428 whole entry, looked up): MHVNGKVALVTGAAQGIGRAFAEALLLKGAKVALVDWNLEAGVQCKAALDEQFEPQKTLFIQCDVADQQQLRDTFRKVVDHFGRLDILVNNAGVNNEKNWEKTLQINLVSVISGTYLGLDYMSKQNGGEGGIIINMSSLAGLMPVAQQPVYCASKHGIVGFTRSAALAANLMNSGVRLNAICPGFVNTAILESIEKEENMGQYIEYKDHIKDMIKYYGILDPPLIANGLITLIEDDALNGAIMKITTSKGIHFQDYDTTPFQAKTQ
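NADH formation kinetics: reaction with 30 uM PGE2 and 1 mM NAD+ (final), 20 nM enzyme, Tris-HCl pH 8 with Tween 20, after 15 min compound preincubation at room temperature. Fluorescence change, last versus first of five reads.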
* hit, by the source's call; ? = inconclusive; . = no result given; ! = a repeat was not active; [ ] = remark or other dose. Unless noted, the call rests on the fitted dose curve; in most records, active means well fitted inhibition curve with a large enough effect (not every such curve was filed as active); inconclusive means small, poorly fitted or top-dose-only effect, or another doubt; inactive means no such curve, though single readings can be large or run the other way. Unless noted, on the % scale 0 is the no-effect control and ±100 the full control effect.

SMILES	PNC inhibitor	ALDH1A1 block	HPGD block
O=C1CC(N2CCN(c3ccc(F)cc3)CC2)C(=O)N1Cc1ccc(N2CCCC2=O)cc1 (centres undefined)	-8.9	?	-18.6%
Cc1sc(NC(=O)CSc2nnc(C(C)C)n2C)c(C#N)c1C	-86.5*	-10.2%	2.4%
CC(C)(C)c1ccc(S(=O)(=O)NNC(=O)C2CCN(Cc3cccc(F)c3)CC2)cc1	.	2.24µM*	.
CCCCNC(=O)c1onc(CSc2ccc(F)cc2)c1C(=O)O	69.4	6.1%	-16.2%
O=C1c2cccnc2C(Nc2cccc(F)c2)N1Cc1ccco1 (centres undefined)	.	-5.6%	.
COc1ccc(Cl)cc1-c1n[nH]c(=S)n1C	-15.0	-8.7%	-20.6%
Cc1onc(-c2c(Cl)cccc2Cl)c1C(=O)N/N=C(\N)COc1ccc(Cl)cc1	9.0	-3.7%	-21.4%
O=C(Nc1ccc2c(c1)OCO2)Nc1ccc2c(c1)OCO2	.	-4.1%	.
O=C(C1COc2ccccc2O1)N1CCN(c2ccccc2Cl)CC1 (centres undefined)	.	-5.1%	.
CCOC(=O)/C(=N/Nc1ccc(Cl)cc1)S(=O)(=O)c1ccccc1	-23.3	?	-21.6%
COc1nn(C(C)C(=O)N2N=C(C(F)F)CC2(O)C(F)F)cc1[N+](=O)[O-] (centres undefined)	?	-8.0%	-10.2%
O=C(O)CCC(=O)NC1CCCCCCC1	-29.4	19.0%	-4.9%
O=c1[nH]c2cc3c(cc2cc1C(c1nnnn1Cc1ccccc1)N1CCCc2ccccc21)OCO3 (centres undefined)	-118.9*	15.1%	-2.7%
NCCC[C@@H](CC(=O)N[C@@H]1CCNC[C@H]1C(=O)N[C@H](CC(=O)N[C@@H](CCC(=O)O)CC(=O)O)Cc1ccccc1)NC(=O)C[C@H](CO)NC(=O)[C@@H]1CNCC[C@H]1N	.	1.2%	-7.8%
O=C1c2nccnc2C(=O)N1c1ccc(C(F)(F)F)cc1	.	-9.3%	.
CCCC(=O)OCCNc1cc(Sc2nc3ccccc3[nH]2)c2nonc2c1[N+](=O)[O-]	19.0	7.08µM*	7.94µM*
Cc1noc(C)c1CSc1nc2ccccc2s1	32.2	?	-16.2%
c1ccc(CCc2nn3c(Cn4nnc5ccccc54)nnc3s2)cc1	-18.0	3.55µM*	10µM*
CCC(=O)C1CCCN(C(=O)c2ccc(OC3CCN(C(=O)c4cccnc4)CC3)cc2)C1 (centres undefined)	.	4.7%	.
CC(C)(C)c1ccc(OC(=O)c2ccc(-n3cncn3)nc2)cc1	.	0.0%	.
O=C(O)CSc1nc2c(cnn2-c2ccccc2)c(=O)n1-c1ccc(Br)cc1	54.0	-5.7%	14.1µM*
CCOC(=O)c1c(N)sn(-c2ccccc2C)c1=S	-21.3	3.55µM*	11.2µM*
O=C(O)C1C2C=CC(O2)C1C(=O)NCc1ccccc1Br (centres undefined)	14.6	14.1µM*	-8.1%
CCn1c(=O)cc(SCC(=O)N2CCC(C)CC2)c2ccccc21	-1.7	20µM*	5.01µM*
COc1cccc(C(=O)Nc2cccc(NC(C)=O)c2)c1	11.2	-11.1%	-4.6%
SMILES	PNC inhibitor	ALDH1A1 block	HPGD block
Cc1ccc(O)c(-n2nc3ccccc3n2)c1	.	-7.1%	.
COCCn1nnnc1C(c1cc2c(C)cc(C)cc2[nH]c1=O)N1CCCCCC1 (centres undefined)	25.4	?	?
Cc1ccc(N2C(=O)C3C4C=CC(CNC(=S)N5CCN(c6cccc(C)c6)C(C)C5)(O4)C3C2=O)cc1 (centres undefined)	.	1.58µM*	.
COc1ccc2[nH]cc(CCNc3ncnc4ccc(-c5ccc6c(c5)OCO6)cc34)c2c1	.	3.8%	.
O=C(/C=C/NNC(=O)c1ccccc1)c1ccc(Br)cc1	-8.0	?	-22.6%
CCC(Sc1nnnn1C)C(=O)Nc1ccc(C(C)=O)cc1 (centres undefined)	-86.8*	-9.3%	-8.1%
Cc1ccc(-c2ccc(=O)n(CCC(=O)NCCN3CCCCC3C)n2)cc1 (centres undefined)	-16.3	12.2%	-1.2%
CCOC(=O)c1ccc(NC(=O)CSc2nnnn2CCCO)cc1	-23.4	?	-6.8%
CC(C)c1ccccc1NC(=O)CNC(C)c1ccc(F)cc1 (centres undefined)	.	10.7%	.
CCn1cc(C(=O)OCC(=O)c2cc(C)n(-c3ccccc3)c2C)c(=O)c2ccc(C)nc21	51.8	-0.7%	-12.2%
CC(=O)OC/C=C(C)/C=C/C=C(C)/C=C/C1=C(C)CCCC1(C)C	.	22.4µM*!	-5.6%
COCCNC(=O)CN(c1ccc(C)cc1)S(=O)(=O)c1ccccc1	38.6	9.9%	-4.5%
C=CCOC[C@@H]1CN2[C@H](c3ccc(Br)cc3)[C@@H](C)CC[C@H]2C(=O)O1	.	-2.1%	3.0%
O=C1c2cccnc2C(O)N1Cc1ccco1 (centres undefined)	?	20µM*	5.0%
CC#CCN1c2ccccc2[C@]23C[C@@H](C(=O)OC)N(S(=O)(=O)c4ccc(Br)cc4)C2=NC(C(=O)OC)=C(C(=O)OC)[C@H]13	.	6.6%[13.5 µM]	-2.1%
Cc1ccc(-c2noc(CNCCCN(C)C)n2)cc1	?	3.9%	-2.7%
COc1cccc(C(=O)Nc2ccc(-n3nncc3C(C)(C)C)cc2)c1	.	-8.1%	.
O=c1cc(CO)oc(C(Nc2ccccn2)c2ccc(F)cc2)c1O (centres undefined)	?	8.91µM*	-21.7%
CCOC(=O)C1=C(CC)Nc2ccccc2N=C1NC(=O)c1ccc(S(=O)(=O)N2CCOCC2)cc1	.	14.1µM*	.
